Sampled rows, rich in hits. Any-hit rate of the full collection: about 2.8%.
Pol beta inh: qHTS Assay for Inhibitors of DNA Polymerase Beta. hit rate 1.3% among 340,000. Potency, µM (doses to about 114 µM), inactives show at the top dose activity change, negative = inhibition, most hits filed as inhibitors. Pol beta primer extension/strand displacement, fluorescence kinetic. AID 485314, 2010. P06746; also: potency is read from the fitted curve at half-maximal effect; % is scaled to controls: 0 for no effect and ±100 for the full control effect
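Pol beta (10 nM) was preincubated with compound for 15 min at room temperature. The reaction was then started with 50 nM substrate and read immediately and after a further 10 min at room temperature.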
WRN inhibitor: qHTS for Inhibitors of WRN Helicase | Bifunctional 3'-5' exonuclease/ATP-dependent helicase WRN (Homo sapiens), Q14191 | WRN helicase unwinding, fluorescent forked duplex, kinetic | Potency, µM (titrated, usually from 114 µM), inactives show top-dose activity change, negative = inhibition, usual class: inhibitors | hit rate 0.46% among 360,000 | AID 651768, 2012; also: potency is read from the fitted curve at half-maximal effect; % is scaled to controls: 0 for no effect and ±100 for the full control effect; nearly all actives have a fitted effect of over 55% in size
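Fluorescence dequenching readout, ex 525 nm/em 598 nm, kinetic mode: forked duplex DNA (100 nM final) with adjacent fluorophore and quencher unwound by WRN (20 nM final) with 2 mM ATP. Compound preincubation 15 min, room temperature.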
POLH inh: qHTS for Inhibitors of Polymerase Eta; recombinant Pol eta, fluorescent DNA replication assay; hit rate 1.2% among 390,000; AID 588591, 2011; DNA polymerase eta (Homo sapiens), Q9Y253; Potency, µM (titrated, usually from 114 µM), without a hit: at the highest dose activity change, negative = inhibition, most hits filed as inhibitors; also: potency is read from the fitted curve at half-maximal effect; % is scaled to controls: 0 for no effect and ±100 for the full control effect
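Pol eta (10 nM) was preincubated with compounds for 15 min at room temperature, after which fluorescent replication substrate (50 nM final) was added to start the reaction. Fluorescence was read kinetically at 0 and 10 min.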
PI5P4Ka inh: qHTS for Inhibitors of phosphatidylinositol 5-phosphate 4-kinase (PI5P4K) | PI5P4Kalpha enzyme, ADP-Glo luminescence, 60 min; hits give low values | max response, % | hit rate 1.2% among 330,000 | AID 652105, 2013; active = max response of -50% or lower; inconclusive = between -30% and -50%; inactive = -30% or higher; also: value at the top dose of about 77 µM; % is scaled to controls: 0 for no effect and ±100 for the full control effect
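Quantitative HTS of the MLSMR library against PI5P4Kalpha with substrate. ATP added last at 5 microM final; room temperature, 60 minutes. Remaining ATP depleted, ADP converted and read as luminescence.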
Pol iota inh: qHTS for Inhibitors of Polymerase Iota; hit rate 1% among 390,000; DNA polymerase iota (Homo sapiens), Q9UNA4; Pol iota fluorescent replication assay, 10 min; AID 588590, 2011; Potency, µM (top dose mostly 115 µM), inactives show at the highest dose activity, negative = inhibition, most hits filed as inhibitors; also: potency is read from the fitted curve at half-maximal effect
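Pol iota at 10 nM preincubated 15 min with compounds at room temperature; reaction started with fluorescent substrate, 50 nM final. Fluorescence read kinetically at 0 and 10 min; buffer-only wells as negative control.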
Pol kappa inh: qHTS for Inhibitors of Polymerase Kappa | DNA polymerase kappa (Homo sapiens), Q9UBT6 | purified Pol kappa, fluorescent DNA synthesis assay, 10 min | Potency, µM (top dose mostly 107 µM), for the others: at the highest dose activity, negative = inhibition, hits mostly inhibitors | hit rate 0.53% among 400,000; also: potency is read from the fitted curve at half-maximal effect; % is scaled to controls: 0 for no effect and ±100 for the full control effect
Target sequence (Q9UBT6 whole entry, looked up): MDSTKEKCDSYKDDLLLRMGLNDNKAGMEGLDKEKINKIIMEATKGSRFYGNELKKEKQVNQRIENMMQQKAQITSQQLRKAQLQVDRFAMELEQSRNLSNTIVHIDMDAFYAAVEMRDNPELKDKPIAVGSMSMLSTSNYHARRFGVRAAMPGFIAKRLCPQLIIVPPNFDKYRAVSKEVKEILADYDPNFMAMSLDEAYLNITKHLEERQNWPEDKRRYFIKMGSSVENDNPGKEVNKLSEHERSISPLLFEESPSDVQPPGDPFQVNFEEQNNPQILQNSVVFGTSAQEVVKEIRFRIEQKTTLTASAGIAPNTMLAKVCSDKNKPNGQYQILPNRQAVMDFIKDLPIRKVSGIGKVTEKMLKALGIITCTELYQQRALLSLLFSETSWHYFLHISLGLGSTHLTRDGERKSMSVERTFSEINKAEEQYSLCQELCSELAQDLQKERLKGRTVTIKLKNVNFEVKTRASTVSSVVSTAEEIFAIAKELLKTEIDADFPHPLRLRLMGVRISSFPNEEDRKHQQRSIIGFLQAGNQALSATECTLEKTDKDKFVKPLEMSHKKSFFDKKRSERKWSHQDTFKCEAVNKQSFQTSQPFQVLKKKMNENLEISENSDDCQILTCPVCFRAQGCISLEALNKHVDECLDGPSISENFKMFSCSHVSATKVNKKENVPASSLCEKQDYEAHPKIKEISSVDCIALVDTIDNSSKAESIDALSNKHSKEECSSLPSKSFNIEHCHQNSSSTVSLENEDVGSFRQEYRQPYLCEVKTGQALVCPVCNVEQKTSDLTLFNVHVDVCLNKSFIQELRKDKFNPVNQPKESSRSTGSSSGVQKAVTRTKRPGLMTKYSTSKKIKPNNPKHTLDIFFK
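Fluorescent qHTS in 1536-well format: enzyme (10 nM) and compound sat 15 min at room temperature before 50 nM substrate (final) was added. Signal taken at 0 and 10 min; no-enzyme buffer wells were negative controls.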
ADP-Glo counter: qHTS for Inhibitors of PI5P4K: ADP-Glo counter assay; shares compounds with PI5P4Ka inh; ADP-Glo detection counter-screen, luciferase luminescence, no enzyme; Potency, µM (series often up to 76.9 µM), without a hit: at the top dose activity change, negative = inhibition, most hits filed as inhibitors; 1,100 tested, under 10 active
An asterisk follows results filed as active; ? = inconclusive; nt = no result given; [ ] = remark or other dose. Unless noted, calls follow the shape of the dose curve; as a rule, active = well fitted curve in the direction sought with a large enough effect; inconclusive = small, poorly fitted or top-dose-only effect, or another doubt; inactive = no such curve, though single readings can be large; an effect the other way counts as inactive or inconclusive.

SMILES	Pol beta inh	WRN inhibitor	POLH inh	PI5P4Ka inh	Pol iota inh	Pol kappa inh	ADP-Glo counter
O=C(Nc1nc(-c2ccco2)c(-c2ccco2)s1)c1ccc(F)cc1F	nt	?	?	-64*	?	50µM*	-9%
CC(=O)c1ccc(OCCCC(=O)NCC(c2ccco2)N(C)C)cc1 (stereo not drawn)	-2%	-3%	13%	nt	10%	-5%	nt
Cc1cc(C(=O)CCC(=O)N(C)CC2COc3ccccc3O2)c(C)s1 (stereo not drawn)	nt	6%	-6%	-2	nt	nt	nt
CCOc1ccc(NC(=O)c2cc(=O)[nH]c3ccccc23)cc1	14%	5%	7%	-51*	156%	6%	-6%
COc1cc(/C=C2\SC(=Nc3ccc(O)cc3)NC2=O)cc(OC)c1O	-24%	-34%	-1%	?	?	-19%	nt
CCOC(=O)[C@]12CCCC=C1N(Cc1ccccc1)C(=O)[C@H](CC(=O)NCCCOC)C2	nt	6%	nt	-57*	nt	nt	-1%
CN(C)c1ccc(CNC(=O)C2CCN(S(=O)(=O)c3ccc4[nH]c(=O)ccc4c3)CC2)cc1	4%	nt	-16%	nt	14%	-7%[60.1 µM]	nt
Cc1ccccc1CNC(=O)c1ccc2nc([C@@H]3O[C@H](CO)[C@H](O)[C@H](O)[C@H]3O)[nH]c2c1	nt	6%	nt	-88*	nt	nt	3%
CC(C)(C)n1nnnc1SCC(=O)Nc1nn(-c2ccccc2)nc1C(N)=O	?	2%	-19%	-58*	120%	-10%	-2%
Cc1ccc(-c2nc3cnccn3c2Nc2ccc(C(C)C)cc2)o1	nt	nt	nt	nt	?	-37%	nt
COCCN1C(=O)Cc2c1nc(N)c1c(N)nc(N3CCN(c4ccc(F)cc4)CC3)c(C#N)c21	30%	-11%	-20%	?	?	-9%	nt
CN(C)/C=C/C(=O)c1ccc(Cl)c([N+](=O)[O-])c1	-14%	5%	-12%	-11	22%	-3%	nt
CCN(c1ccc(NC(=O)CCc2nc3sc4c(c3c(=O)[nH]2)CCCC4)cc1)C(C)C	nt	-1%	?	-12	?	-6%	nt
COc1ccc(OC)c(NC(=O)CSc2ccc(-c3ccco3)nn2)c1	25µM*	1%[11.6 µM]	?	-51*	25µM*	?	-10%
Cc1ccc(S(=O)(=O)Nc2cc(C)c(O)cc2C)cc1	-12%	0%	-3%	7	-13%	-10%	nt
Cc1ccc(NC(=O)N2CCC(NC(=O)c3ccco3)CC2)cc1	14%	4%	-10%	-2	2%	-10%	nt
CCc1ccccc1S(=O)(=O)Cc1ccc(C(=O)NCCc2ccc(Cl)cc2)o1	-20%	nt	-17%	nt	13%	-8%	nt
Cc1cccc(Nc2n[nH]c(=S)s2)c1C	7%	-15%	7%	nt	-14%	-9%	nt
CCS(=O)(=O)c1ccc2oc(Nc3ccc(C(C)C)cc3)nc2c1	1%	?	-13%	-50*	-4%	-4%	-6%
CCC(=O)NC(c1cccs1)c1cc([N+](=O)[O-])c2cccnc2c1O (stereo not drawn)	8%	-30%	-3%	-19	27%	-8%	nt
Cc1cc(C)c(NC(=O)OCCN2CCOCC2)c(C)c1	0%	-13%	-14%	-63*	?	-3%	0%
CCCCNC(=O)c1cc2cccc([N+](=O)[O-])c2[nH]1	2%	-4%	-5%	-3	59%	1%	nt
NC(Cc1ccc(C(F)(F)F)cc1)c1csc(NC(=O)Nc2ccccc2)n1 (stereo not drawn)	nt	-9%	nt	-56*	nt	nt	-2%
O=C(NC1CCCCC1)NC1CCCCC1	nt	nt	nt	nt	nt	-6%[60.1 µM]	nt
Cc1nc([N+](=O)[O-])cn1CC(O)c1ccc2c(c1)OCO2 (stereo not drawn)	nt	nt	nt	nt	?	-18%	nt
SMILES	Pol beta inh	WRN inhibitor	POLH inh	PI5P4Ka inh	Pol iota inh	Pol kappa inh	ADP-Glo counter
CN1CCN(S(=O)(=O)c2ccc(NC(=S)NC(=O)c3ccccc3)cc2)CC1	1%	-6%	-3%	-15	1%	0%	nt
Cc1ccc(OCC(=O)OCC(=O)NC2CC2)cc1C	nt	2%	-12%	8	18%	-1%	nt
Cc1ccc(S(=O)c2ccc(NC(=O)C3CC3)cc2C#N)cc1 (stereo not drawn)	24%	-8%	-5%	-63*	-2%	-2%	-6%
CC(C)N(CCC(=O)c1ccc2ccccc2c1)Cc1ccccc1	?	?	-8%	-89*	?	4%[60.1 µM]	-9%
Cc1cccc(Nc2cc(C)c3c(O)cccc3n2)c1C	-22%	1%	-20%	-4	-11%	2%	nt
CCc1ccc(NC(=O)CC(NCc2cccnc2)C(=O)O)cc1 (stereo not drawn)	29%	nt	-5%	nt	-14%	5%	nt
Cn1cnc(S(=O)(=O)Nc2ccccc2N2CCOCC2)c1	27%	-29%	4%	-4	106%	-4%	nt
CCCCSCCCNC(=O)CN1C(=O)COc2ccc(S(=O)(=O)N3CCC(C)CC3)cc21	-7%	nt	-14%	nt	17%	-13%	nt
COCC1=C(C(=O)OC)C(c2ccco2)n2ncnc2N1 (stereo not drawn)	8%	6%	-19%	2	5%[58.9 µM]	-12%	nt
COc1ccc(Nc2ccc(Cl)cc2)c(C(=O)O)c1	?	-4%	-18%	-52*	-18%	-2%	2%
CCOc1ccc(OCCN2C(=O)c3ccccc3C2=O)cc1	-25%	6%	-15%	-2	?	6%	nt
CCn1cc(/C=N\NC(=O)Cc2ccc([N+](=O)[O-])cc2)c(C)n1	3%	-26%[57.1 µM]	-23%	5	20%	-1%	nt
CN(C)c1cc(F)c(C=O)cc1F	nt	nt	nt	nt	29%	-4%	nt
COc1ccc(OC)c2c(/C=C/c3c(C)[nH]c4ccccc34)ccnc12	nt	nt	nt	nt	12%	-18%	nt
CC(=O)Nc1sc2c(c1C#N)CCCCC2	17%	1%	-11%	0	-1%	-3%	nt

Screening results from PubChem BioAssay.
